Values joined by “and” are separate entries in the source; they are usually repeats but may differ in a detail not shown here. Identical values can stand only once. Records with an inconclusive call do not appear. Some structures have more than one record in an assay (separate samples or runs), and their calls can disagree. Active and inactive are the calls of the source. Unless noted, the call rests on the fitted dose curve; in most records, active means well fitted curve in the direction sought with a large enough effect in the repeat runs; inconclusive means weak or mixed curves; inactive means no such curve, though single readings can be large; an effect the other way counts as inactive or inconclusive.
Experiments:
[1] = qHTS assay to identify small molecule agonists of the hypoxia (HIF-1) signaling pathway - cell viability counter screen (AID 1224844; calls by dose curve; further: nearly all actives have a fitted effect of over 50% in size; further: potency means the concentration at half of the fitted maximal effect)
In short: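 In this counter screen, HRE-bla ME-180 cell viability after 17 hrs of compound exposure at 37C was read by CellTiter-Glo luminescence, multiplexed with the beta-lactamase reporter measurement.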

[2] = qHTS assay to identify small molecule agonists of the hypoxia (HIF-1) signaling pathway (AID 1224846; active means well fitted activation curve with a large enough effect in the signal ratio in the repeat runs, not every such curve was filed as active; the % refers to the signal ratio)
In short: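 ME-180 HRE-bla reporter cells; compounds in DMSO, 17 h at 37C; read-out beta-lactamase via CCF4-AM FRET.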

[3] = qHTS assay to identify small molecule agonists of H2AX - cell viability counter screen (AID 1224847; calls by dose curve; further: nearly all actives have a fitted effect of over 30% in size; further: potency means the concentration at half of the fitted maximal effect; on activity change, negative = cytotoxicity: top concentration of the series differs between compounds)
In short: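 Read-out: CellTiter-Glo luminescence, 30 min RT. Cells: wild-type CHO-K1, 1000/well, 10% FBS, plated overnight at 37C. Treatment: 15 concentrations, 3 hr, 37C, 0.76% DMSO.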

[4] = qHTS assay to identify small molecule antagonists of the estrogen related receptor (ERR) signaling pathway from Tox21 library (AID 1224848); further: nearly all actives have a fitted effect of over 50% in size; further: potency means the concentration at half of the fitted maximal effect
In short: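 Luciferase luminescence (ONE-Glo, 30 min room temperature) was the read-out. Cells of the NTP-supplied ERR line, 2,000 per well, were given 6 h at 37 C before compound addition in DMSO and 18 h exposure at 37 C.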

[5] = qHTS assay to identify small molecule agonists of the estrogen related receptor (ERR) signaling pathway from Tox21 library (AID 1224849; calls by dose curve; further: nearly all actives have a fitted effect of over 15% in size); conditions: ERR reporter cell line, ONE-Glo luciferase, 18 h
In short: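 Luciferase activity in ERR pathway reporter cells served as the agonist readout; exposure lasted 18 h at 37 C, with ONE-Glo detection after 30 min at room temperature.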

[6] = qHTS RealTime-Glo MT Cell Viability Assay in HepG2 cells - 24 hour (AID 1224867); further: nearly all actives have a fitted effect of over 50% in size; further: potency means the concentration at half of the fitted maximal effect
In short: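 Real-time, nonlytic viability: 600 HepG2 cells/well mixed with NanoLuc enzyme plus prosubstrate; 5 h settle, compound (DMSO) added by pintool; luminescence monitored over 40 h at 37 C.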

[7] = qHTS RealTime-Glo MT Cell Viability Assay in HEK293 cells - 32 hour (AID 1224868); further: nearly all actives have a fitted effect of over 50% in size; further: potency means the concentration at half of the fitted maximal effect; on activity change, negative = cytotoxic: top concentration of the series differs between compounds
In short: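 Cells + reagent dispensed (600 cells/well, HEK293) → 5 h at 37 C/5% CO2 → 23 nL compound in DMSO pinned → 40 h at 37 C → luminescence read at 0, 8, 16, 24, 32, 40 h.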

[8] = A CellTox Green Cytotoxicity Assay to monitor cytotoxicity in HEK293 cells - 0 hour (AID 1224869); further: nearly all actives have a fitted effect of over 50% in size; further: potency means the concentration at half of the fitted maximal effect
In short: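 Real-time, in one plate: 600 HEK293 cells/well with dead-cell DNA dye, pinned compound after 5 h, 37 C incubation over 40 h; viable cells give no appreciable fluorescence.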

[9] = qHTS RealTime-Glo MT Cell Viability Assay in HepG2 cells - 40 hour (AID 1224870); further: nearly all actives have a fitted effect of over 50% in size; further: potency means the concentration at half of the fitted maximal effect
In short: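 Real-time viability: cells seeded at 600 per well together with NanoLuc and cell-permeant prosubstrate, compounds added after 5 h incubation. Luminescence tracked at 0, 8, 16, 24, 32 and 40 h of exposure.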
On the % scale 0 is the no-effect control and ±100 the full control effect.

Nc1ccc(O)c(N)c1
inactive: Potency [1] | outcome [2] | Potency [4] | activity change, positive = activation ([5]; at 92.4 µM (top of the series)) -9.18% and -12% | Potency [6] | Potency [7] | Potency [8]
active: Potency [3] 56.3 µM and 50.5 µM

O=C1CCc2ccccc2O1
inactive: Potency [1] | outcome [2] | Potency [3] | Potency [4] | activity change, positive = activation ([5]; at 92.4 µM (top of the series)) -2.99% and -9.1% | Potency [6] | Potency [7] | Potency [8]

COC(=O)CC(=O)OC
inactive: Potency [1] | outcome [2] | Potency [3] | Potency [6] | Potency [7] | Potency [8] | Potency [9]

CN(Cc1cnc2nc(N)nc(N)c2n1)c1ccc(C(=O)N[C@@H](CCC(=O)O)C(=O)O)cc1
inactive: Potency [1] | Potency [6] | Potency [8] | Potency [9]
active: Potency [3] 636 nM and 1.1 µM | Potency [7] 110 nM and 67.4 nM

C=C[Si](OCCOC)(OCCOC)OCCOC
inactive: Potency [1] | outcome [2] | Potency [3] | Potency [6] | Potency [7] | Potency [8]

c1ccc2c(c1)ccc1cc3c(ccc4ccccc43)cc12
inactive: Potency [1] | outcome [2] | Potency [3] | Potency [6] | Potency [7] | Potency [8] | Potency [9]

CN(C)CCCN1c2ccccc2Sc2ccc(Cl)cc21
inactive: activity change, positive = activation ([5]; at 42.5 µM (top of the series)) -35.5% | activity change, positive = activation ([5]; at 92.4 µM (top of the series)) -80.4% | Potency [8]
active: Potency [1] 49 µM | Potency [3] 55.2 µM | Potency [4] 54.5 µM | Potency [6] 43.6 µM and 23.9 µM | Potency [7] 24.5 µM and 23.9 µM | Potency [9] 30.9 µM and 23.9 µM

C[C@]12CC[C@@H]3c4ccc(O)cc4CC[C@H]3[C@@H]1CC[C@H]2O
active: Potency [4] 15.6 µM and 27.3 µM | Potency [7] 5.59 µM and 13.8 µM
inactive: Potency [1] | Potency [3] | activity change, positive = activation ([5]; at 92.4 µM (top of the series)) -38.5% and -39.7% | Potency [6] | Potency [8] | Potency [9]

CC/C=C\C/C=C\C/C=C\CCCCCCCC(=O)O
inactive: Potency [1] | outcome [2] | Potency [3] | Potency [6] | Potency [7] | Potency [8] | Potency [9]

O=[Se](O)O
inactive: Potency [1] | outcome [2] | Potency [3] | activity change, negative = cytotoxicity [6] -0.447% [at 15.8 µM] | Potency [8] | activity change, negative = cytotoxic [9] 2.31% [at 15.8 µM]
active: Potency [7] 19.5 µM | Potency [9] 21.9 µM

COc1ccc2nc(N)sc2c1
inactive: Potency [1] | outcome [2] | Potency [3] | Potency [6] | Potency [8] | Potency [9]
inactive and 2.19 µM (active): Potency [7]

CCCCCCOCCOCCO
inactive: Potency [1] | outcome [2] | Potency [3] | Potency [6] | Potency [7] | Potency [8] | Potency [9]

c1ccc2ncccc2c1
inactive: Potency [1] | outcome [2] | Potency [3] | Potency [6] | Potency [7] | Potency [8] | Potency [9]

C=C1C[C@H]2[C@@H]3C=C(C)C4=CC(=O)CC[C@]4(C)[C@H]3CC[C@]2(C)[C@@]1(OC(C)=O)C(C)=O
active: Potency [4] 24.8 µM and 21.1 µM
inactive: Potency [1] | outcome [2] | Potency [3] | activity change, positive = activation ([5]; at 42.5 µM (top of the series)) -56.4% and -29.1% | Potency [6] | Potency [8] | Potency [9]

CNC[C@H](O)c1ccc(O)c(O)c1
inactive: Potency [1] | Potency [3] | Potency [4] | activity change, positive = activation ([5]; at 19 µM (top of the series)) 16.5% | activity change, positive = activation ([5]; at 92.4 µM (top of the series)) -7.74% | Potency [6] | Potency [7] | Potency [8]

C=C[C@@]1(C)CC(=O)[C@]2(O)[C@@]3(C)[C@@H](O)CCC(C)(C)[C@@H]3[C@H](O)[C@H](OC(C)=O)[C@@]2(C)O1
inactive: outcome [2] | Potency [3] | Potency [6] | Potency [7] | Potency [8] | Potency [9]
active: Potency [1] 38.9 µM

Cc1ccc(/C(=C\CN2CCCC2)c2ccccn2)cc1
inactive: Potency [1] | Potency [3] | Potency [6] | Potency [7] | Potency [8] | Potency [9]

Cc1ccc([N+](=O)[O-])c(C)c1
12.2 µM (active) and inactive: Potency [4]
inactive: outcome [2] | Potency [3] | activity change, positive = activation ([5]; at 92.4 µM (top of the series)) 6.89% | Potency [6] | Potency [8] | Potency [9]
38.9 µM (active) and inactive: Potency [7]
4.37 µM (active) and inactive: Potency [1]

Nc1ccc2c(O)cc(S(=O)(=O)O)cc2c1
inactive: outcome [2] | Potency [3] | activity change, positive = activation ([5]; at 92.4 µM (top of the series)) -54% and -40.6% | Potency [6] | Potency [8] | Potency [9]
active: Potency [4] 24.4 µM and 13.7 µM | Potency [7] 6.17 µM

Nc1cc(Cl)c(N)c(Cl)c1
inactive: Potency [1] | outcome [2] | Potency [3] | Potency [6] | Potency [7] | Potency [8]

Cc1ccc(N)c([N+](=O)[O-])c1
inactive: Potency [1] | outcome [2] | Potency [3] | Potency [6] | Potency [7] | Potency [8] | Potency [9]

CC1(C)NC(=O)N(c2ccc([N+](=O)[O-])c(C(F)(F)F)c2)C1=O
active: Potency [4] 17.2 µM and 11.9 µM | Potency [7] 24.5 µM
28.4 µM (active) and inactive: Potency [3]
inactive: Potency [1] | activity change, positive = activation ([5]; at 42.5 µM (top of the series)) -39.2% | activity change, positive = activation ([5]; at 92.4 µM (top of the series)) -43.1% | Potency [6] | Potency [8] | Potency [9]

O=C(O)COCCN1CCN(C(c2ccccc2)c2ccc(Cl)cc2)CC1 (stereo not given)
inactive: Potency [1] | Potency [3] | Potency [6] | Potency [7] | Potency [8]

CCCCCCCCCCCCCO
inactive: Potency [1] | outcome [2] | Potency [3] | Potency [4] | activity change, positive = activation ([5]; at 92.4 µM (top of the series)) 0.0318% and 3.04% | Potency [6] | Potency [7] | Potency [8] | Potency [9]

CC/C(=C(/CC)c1ccc(O)cc1)c1ccc(O)cc1
inactive: Potency [1] | Potency [6] | Potency [8] | Potency [9]
active: Potency [7] 10.9 µM and 27.5 µM
112 µM (active) and inactive: Potency [3]

CN(C)/N=N/c1nc[nH]c1C(N)=O
active: Potency [4] 69.6 µM
inactive: Potency [1] | Potency [3] | activity change, positive = activation ([5]; at 42.5 µM (top of the series)) -23.2% | activity change, positive = activation ([5]; at 92.4 µM (top of the series)) -35.6% | Potency [6] | Potency [7] | Potency [8] | Potency [9]

Nc1ccc(N)c(Cl)c1
inactive: Potency [1] | outcome [2] | activity change, positive = activation ([5]; at 92.4 µM (top of the series)) -59.7% and -39% | Potency [6] | Potency [7]
inactive and 38.9 µM (active): Potency [8]
active: Potency [4] 68.5 µM and 54.5 µM

CC1(C)OC(=O)NC1=O
inactive: Potency [1] | Potency [3] | Potency [4] | activity change, positive = activation ([5]; at 42.5 µM (top of the series)) 3.88% | activity change, positive = activation ([5]; at 92.4 µM (top of the series)) 4.19% | Potency [6] | Potency [7] | Potency [8] | Potency [9]

COc1ccc(-c2coc3cc(O)cc(O)c3c2=O)cc1
active: Potency [3] 36 µM | Potency [7] 44 µM and 49 µM
inactive: Potency [1] | Potency [6] | Potency [8] | Potency [9]

CC(C)[C@@H]1CC[C@@H](C)CC1=O
inactive: Potency [1] | outcome [2] | Potency [3] | Potency [6] | Potency [7] | Potency [8]

O=S1(=O)CCCO1
inactive: Potency [1] | outcome [2] | Potency [3] | Potency [6] | Potency [7] | Potency [8]

Cc1ccc(S(=O)(=O)O)cc1C
inactive: Potency [1] | outcome [2] | Potency [3] | Potency [6] | Potency [7] | Potency [8] | Potency [9]

CC(=O)Oc1ccc(C(c2ccc(OC(C)=O)cc2)c2ccccn2)cc1
active: Potency [1] 109 nM and 756 nM
inactive: outcome [2] | Potency [3] | Potency [6] | Potency [7] | Potency [8] | Potency [9]

CC[C@]12CCCN3CCc4c(n(c5ccccc45)[C@@](O)(C(=O)OC)C1)[C@@H]32
inactive: Potency [1] | Potency [3] | Potency [4] | activity change, positive = activation ([5]; at 42.5 µM (top of the series)) 7.75% | activity change, positive = activation ([5]; at 92.4 µM (top of the series)) -6.91% | Potency [6] | Potency [7] | Potency [8] | Potency [9]

CC(=O)O[C@]1(C(C)=O)CC[C@H]2[C@@H]3C=C(Cl)C4=CC(=O)CC[C@]4(C)[C@H]3CC[C@@]21C
inactive: Potency [1] | outcome [2] | Potency [6] | Potency [8]
active: Potency [7] 19.5 µM
101 µM (active) and inactive: Potency [3]

c1ccc2cc3ccccc3cc2c1
6.4% (inactive) and 19.8% (active): activity change, positive = activation ([5]; at 92.4 µM (top of the series))
inactive: Potency [1] | outcome [2] | Potency [3] | Potency [4] | Potency [6] | Potency [7] | Potency [8] | Potency [9]

Oc1ccc(C(c2ccc(O)cc2)C(Cl)(Cl)Cl)cc1
inactive: Potency [1] | outcome [2] | Potency [6] | Potency [8] | Potency [9]

IC(I)I
inactive: Potency [1] | outcome [2] | Potency [3] | Potency [4] | activity change, positive = activation ([5]; at 92.4 µM (top of the series)) 0.549% and 0.511% | Potency [7] | Potency [8]
active: Potency [6] 38.8 µM and 38.9 µM | Potency [9] 21.8 µM and 4.9 µM

Clc1ccc(Sc2cc(Cl)c(Cl)cc2Cl)cc1
inactive: Potency [1] | outcome [2] | Potency [3] | Potency [6] | Potency [7] | Potency [8]

NC[C@H](O)c1ccc(O)c(O)c1
inactive: Potency [1] | Potency [3] | Potency [6] | Potency [7] | Potency [8] | Potency [9]

C=C[C@H]1CN2CC[C@H]1C[C@H]2[C@H](O)c1ccnc2ccc(OC)cc12
inactive: Potency [1] | Potency [3] | Potency [6] | Potency [7] | Potency [8]

— PubChem BioAssay (Tox21)
